Target: Nonstructural protein 3 (Zika virus) (UniProt A0A024AXB9)
Details: PRVABC59, Concentration 10.0 uM

Chain of Nonstructural protein 3 (Zika virus) (A0A024AXB9 as listed by the source): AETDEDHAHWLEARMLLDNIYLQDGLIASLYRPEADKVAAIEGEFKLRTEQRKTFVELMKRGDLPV

Q: `CNC(=O)[C@H](Nc1ccc2c(c1)CNC2)c1cc(Cl)cc2[nH]ncc12` was tested. Which pKD (Immobilization level 3900.0 pg/mm2, Rmax 42.0 pg/mm2, ka 444409.109 M-1s-1, kd 0.101 1/s) did it give?
A: 6.65

Q: What about the pKD (Immobilization level 4900.0 pg/mm2, Rmax 59.0 pg/mm2, ka 262811.946 M-1s-1, kd 0.117 1/s) of the same compound?
A: 6.35

Q: What about the pKD (Immobilization level 5500.0 pg/mm2, Rmax 61.0 pg/mm2, ka 294175.896 M-1s-1, kd 0.112 1/s) of the same compound?
A: 6.42

Q: What about the pKD (Immobilization level 10000.0 pg/mm2, Rmax 56.0 pg/mm2, ka 424251.343 M-1s-1, kd 0.126 1/s) of the same compound?
A: 6.53

Q: And the pKD (Immobilization level 12000.0 pg/mm2, Rmax 69.0 pg/mm2, ka 214381.257 M-1s-1, kd 0.135 1/s)?
A: 6.2

Q: What about the pKD (Immobilization level 13000.0 pg/mm2, Rmax 81.0 pg/mm2, ka 342437.146 M-1s-1, kd 0.116 1/s) of the same compound?
A: 6.47

Q: What does the source list for `O=C(NCc1ccc(F)cc1)[C@H](Nc1ccc2c(c1)CNC2)c1cc(Cl)cc2[nH]ncc12`?
A: pKD (Immobilization level 10000.0 pg/mm2, Rmax 51.0 pg/mm2, ka 449498.965 M-1s-1, kd 0.143 1/s): 6.5; pKD (Immobilization level 12000.0 pg/mm2, Rmax 66.0 pg/mm2, ka 240349.747 M-1s-1, kd 0.114 1/s): 6.32; pKD (Immobilization level 13000.0 pg/mm2, Rmax 64.0 pg/mm2, ka 328786.628 M-1s-1, kd 0.139 1/s): 6.37

Q: What does the source list for `CNCc1cccc(NC(=O)c2cc(Cl)cc3[nH]ncc23)c1`?
A: pKD (Immobilization level 3900.0 pg/mm2, Rmax 52.0 pg/mm2, ka 146599.437 M-1s-1, kd 4.892 1/s): 4.48; pKD (Immobilization level 4900.0 pg/mm2, Rmax 92.0 pg/mm2, ka 51361.571 M-1s-1, kd 2.243 1/s): 4.36; pKD (Immobilization level 5500.0 pg/mm2, Rmax 53.0 pg/mm2, ka 187092.368 M-1s-1, kd 3.041 1/s): 4.79; pKD (Immobilization level 12000.0 pg/mm2, Rmax 56.0 pg/mm2, ka 231928.789 M-1s-1, kd 3.617 1/s): 4.81

Q: Which results are given for `NCCc1cccc(NC(=O)c2cc(Cl)cc3[nH]ncc23)c1`?
A: pKD (Immobilization level 3900.0 pg/mm2, Rmax 45.0 pg/mm2, ka 242931.571 M-1s-1, kd 0.931 1/s): 5.42; pKD (Immobilization level 4900.0 pg/mm2, Rmax 34.0 pg/mm2, ka 409629.847 M-1s-1, kd 0.648 1/s): 5.8; pKD (Immobilization level 5500.0 pg/mm2, Rmax 28.0 pg/mm2, ka 470049.02 M-1s-1, kd 0.591 1/s): 5.9; pKD (Immobilization level 10000.0 pg/mm2, Rmax 29.0 pg/mm2, ka 565007.877 M-1s-1, kd 0.814 1/s): 5.84; pKD (Immobilization level 12000.0 pg/mm2, Rmax 46.0 pg/mm2, ka 296699.948 M-1s-1, kd 0.701 1/s): 5.63; pKD (Immobilization level 13000.0 pg/mm2, Rmax 42.0 pg/mm2, ka 451227.872 M-1s-1, kd 0.736 1/s): 5.79

Q: With `CC(C)COc1ccc(Cl)cc1C(=O)Nc1ccc2c(c1)CNC2` as the compound, how does the pKD (Immobilization level 10000.0 pg/mm2, Rmax 31.0 pg/mm2, ka 259814.072 M-1s-1, kd 6.366 1/s) read?
A: 4.61

Q: And the pKD (Immobilization level 12000.0 pg/mm2, Rmax 37.0 pg/mm2, ka 228783.03 M-1s-1, kd 3.033 1/s)?
A: 4.88

Q: What about the pKD (Immobilization level 13000.0 pg/mm2, Rmax 33.0 pg/mm2, ka 351290.772 M-1s-1, kd 5.134 1/s) of the same compound?
A: 4.83

Q: Which results are given for `Cn1nc(C(=O)Nc2ccc3c(c2)CNC3)c2cc(Br)ccc21`?
A: pKD (Immobilization level 3900.0 pg/mm2, Rmax 7.0 pg/mm2, ka 186374.339 M-1s-1, kd 1.611 1/s): 5.06; pKD (Immobilization level 4900.0 pg/mm2, Rmax 17.0 pg/mm2, ka 132352.529 M-1s-1, kd 1.379 1/s): 4.98; pKD (Immobilization level 5500.0 pg/mm2, Rmax 22.0 pg/mm2, ka 128273.344 M-1s-1, kd 1.393 1/s): 4.96

Q: Which pKD (Immobilization level 10000.0 pg/mm2, Rmax 24.0 pg/mm2, ka 238302.252 M-1s-1, kd 1.184 1/s) does the source give for `N#Cc1cc(Cl)cc([C@H](C#N)Nc2ccc3c(c2)CNC3)c1` here?
A: 5.3

Q: And the pKD (Immobilization level 12000.0 pg/mm2, Rmax 44.0 pg/mm2, ka 146250.163 M-1s-1, kd 0.612 1/s)?
A: 5.38

Q: And the pKD (Immobilization level 13000.0 pg/mm2, Rmax 28.0 pg/mm2, ka 315015.409 M-1s-1, kd 0.863 1/s)?
A: 5.56

Q: What does the source list for `N[C@H]1Cc2ccc(NC(=O)c3cc(Cl)cc4[nH]ncc34)cc2C1`?
A: pKD (Immobilization level 3900.0 pg/mm2, Rmax 32.0 pg/mm2, ka 340293.713 M-1s-1, kd 0.278 1/s): 6.09; pKD (Immobilization level 4900.0 pg/mm2, Rmax 50.0 pg/mm2, ka 211944.111 M-1s-1, kd 0.288 1/s): 5.87; pKD (Immobilization level 5500.0 pg/mm2, Rmax 52.0 pg/mm2, ka 230237.04 M-1s-1, kd 0.293 1/s): 5.9; pKD (Immobilization level 10000.0 pg/mm2, Rmax 43.0 pg/mm2, ka 451655.452 M-1s-1, kd 0.518 1/s): 5.94; pKD (Immobilization level 12000.0 pg/mm2, Rmax 66.0 pg/mm2, ka 170946.752 M-1s-1, kd 0.316 1/s): 5.73; pKD (Immobilization level 13000.0 pg/mm2, Rmax 60.0 pg/mm2, ka 295502.849 M-1s-1, kd 0.406 1/s): 5.86

Q: What does the source list for `O=C(Nc1ccc2c(c1)CNC2)c1cc(Cl)cc(-n2cccc2)c1`?
A: pKD (Immobilization level 10000.0 pg/mm2, Rmax 42.0 pg/mm2, ka 59822.118 M-1s-1, kd 0.636 1/s): 4.97; pKD (Immobilization level 12000.0 pg/mm2, Rmax 78.0 pg/mm2, ka 29884.208 M-1s-1, kd 0.167 1/s): 5.25; pKD (Immobilization level 13000.0 pg/mm2, Rmax 57.0 pg/mm2, ka 51449.064 M-1s-1, kd 0.399 1/s): 5.11

Q: What does the source list for `O=C(NC[C@H]1CCCO1)[C@H](Nc1ccc2c(c1)CNC2)c1cc(Cl)cc(C2CC2)c1`?
A: pKD (Immobilization level 10000.0 pg/mm2, Rmax 42.0 pg/mm2, ka 577169.922 M-1s-1, kd 0.179 1/s): 6.51; pKD (Immobilization level 12000.0 pg/mm2, Rmax 59.0 pg/mm2, ka 295597.466 M-1s-1, kd 0.112 1/s): 6.42; pKD (Immobilization level 13000.0 pg/mm2, Rmax 62.0 pg/mm2, ka 409256.138 M-1s-1, kd 0.153 1/s): 6.43

Q: Which results are given for `NCc1ccc(NC(=O)c2cc(Cl)cc3[nH]ncc23)cc1F`?
A: pKD (Immobilization level 3900.0 pg/mm2, Rmax 23.0 pg/mm2, ka 241912.451 M-1s-1, kd 2.753 1/s): 4.94; pKD (Immobilization level 4900.0 pg/mm2, Rmax 19.0 pg/mm2, ka 418363.843 M-1s-1, kd 3.02 1/s): 5.14; pKD (Immobilization level 5500.0 pg/mm2, Rmax 22.0 pg/mm2, ka 268076.557 M-1s-1, kd 2.711 1/s): 5; pKD (Immobilization level 12000.0 pg/mm2, Rmax 15.0 pg/mm2, ka 138303.314 M-1s-1, kd 1.565 1/s): 4.95; pKD (Immobilization level 13000.0 pg/mm2, Rmax 64.0 pg/mm2, ka 32485.569 M-1s-1, kd 2.272 1/s): 4.16

Q: For `O=C(Nc1ccc2c(c1)CNCCC2)c1cc(Cl)cc2[nH]ncc12`, which pKD (Immobilization level 3900.0 pg/mm2, Rmax 31.0 pg/mm2, ka 773276.281 M-1s-1, kd 0.645 1/s) is on record?
A: 6.08

Q: And the pKD (Immobilization level 4900.0 pg/mm2, Rmax 48.0 pg/mm2, ka 455527.731 M-1s-1, kd 0.593 1/s)?
A: 5.89

Q: And the pKD (Immobilization level 5500.0 pg/mm2, Rmax 50.0 pg/mm2, ka 530646.741 M-1s-1, kd 0.578 1/s)?
A: 5.96

Q: And the pKD (Immobilization level 10000.0 pg/mm2, Rmax 36.0 pg/mm2, ka 650451.64 M-1s-1, kd 0.663 1/s)?
A: 5.99

Q: And the pKD (Immobilization level 12000.0 pg/mm2, Rmax 60.0 pg/mm2, ka 669381.958 M-1s-1, kd 0.419 1/s)?
A: 6.2

Q: What about the pKD (Immobilization level 13000.0 pg/mm2, Rmax 48.0 pg/mm2, ka 553000.714 M-1s-1, kd 0.56 1/s) of the same compound?
A: 5.99

Q: Which pKD (Immobilization level 3900.0 pg/mm2, Rmax 48.0 pg/mm2, ka 216599.094 M-1s-1, kd 1.609 1/s) does the source give for `Cc1ccc(NC(=O)c2cc(Cl)cc3[nH]ncc23)cc1CN` here?
A: 5.13

Q: And the pKD (Immobilization level 4900.0 pg/mm2, Rmax 54.0 pg/mm2, ka 242573.531 M-1s-1, kd 1.329 1/s)?
A: 5.26

Q: What about the pKD (Immobilization level 5500.0 pg/mm2, Rmax 70.0 pg/mm2, ka 222473.098 M-1s-1, kd 1.517 1/s) of the same compound?
A: 5.17

Q: What about the pKD (Immobilization level 10000.0 pg/mm2, Rmax 57.0 pg/mm2, ka 286418.042 M-1s-1, kd 1.725 1/s) of the same compound?
A: 5.22

Q: What about the pKD (Immobilization level 12000.0 pg/mm2, Rmax 54.0 pg/mm2, ka 243003.449 M-1s-1, kd 1.258 1/s) of the same compound?
A: 5.29

Q: What about the pKD (Immobilization level 13000.0 pg/mm2, Rmax 74.0 pg/mm2, ka 258887.039 M-1s-1, kd 1.289 1/s) of the same compound?
A: 5.3

— ChEMBL document CHEMBL5598561, “ASAP - In vitro binding kinetics” (2024)
